# Where “and” joins values, the source holds several entries; their conditions need not be identical. Equal values may be shown once. Unmarked numbers belong to inactive results. Records with an inconclusive call do not appear. Where a call stands in place of a potency, no number is given. Calls of active or inactive are those of the source. The call rests on the fitted dose curve; in most records, active means well fitted curve in the direction sought with a large enough effect in the repeat runs; inconclusive means weak or mixed curves; inactive means no such curve, though single readings can be large; an effect the other way counts as inactive or inconclusive.
# Assays:
# [1] = Caspase-3/7 induction in HepG2 cells by small molecules, qHTS assay (AID 1346978); further: nearly all actives have a fitted effect of over 15% in size; further: potency means the concentration at half of the fitted maximal effect
# Summary of the method: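 Wild-type HepG2 cells, 2,000/well, settled 5 hr at 37 C and 5% CO2, then compound-treated for 17 hr; caspase-3/7 activity read by luminescent Caspase-Glo 3/7 after 30 min at room temperature.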
# [2] = Caspase-3/7 induction in CHO-K1 cells by small molecules, qHTS assay (AID 1346980); further: nearly all actives have a fitted effect of over 15% in size
# Summary of the method: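 Wild-type CHO-K1 cells exposed to compounds for 17hr at 37 C, 5% CO2. Caspase-3/7 activity then measured by Caspase-Glo 3/7 luminescence after 30min at room temperature.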
# [3] = Caspase-3/7 induction in HepG2 cells by small molecules, qHTS cell viability counter screen (AID 1346981); further: nearly all actives have a fitted effect of over 30% in size; further: potency means the concentration at half of the fitted maximal effect; on activity change, negative = cytotoxicity: series mostly up to about 92 µM
# Summary of the method: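 Fluorescence read-out of live-cell protease activity (CellTiter-Fluor) after 1 hr with reagent. This was measured in the same wells as the caspase-3/7 luminescence, on HepG2 cells exposed to DMSO-dissolved compounds for 16 hr at 37 C.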
# [4] = target: Nuclear receptor subfamily 1 group I member 2 (Homo sapiens) (UniProt O75469); experiment: Human pregnane X receptor (PXR) small molecule agonists, qHTS assay (AID 1346982); further: nearly all actives have a fitted effect of over 35% in size; further: potency means the concentration at half of the fitted maximal effect
# Chain of Nuclear receptor subfamily 1 group I member 2 (Homo sapiens) (O75469 whole entry, looked up): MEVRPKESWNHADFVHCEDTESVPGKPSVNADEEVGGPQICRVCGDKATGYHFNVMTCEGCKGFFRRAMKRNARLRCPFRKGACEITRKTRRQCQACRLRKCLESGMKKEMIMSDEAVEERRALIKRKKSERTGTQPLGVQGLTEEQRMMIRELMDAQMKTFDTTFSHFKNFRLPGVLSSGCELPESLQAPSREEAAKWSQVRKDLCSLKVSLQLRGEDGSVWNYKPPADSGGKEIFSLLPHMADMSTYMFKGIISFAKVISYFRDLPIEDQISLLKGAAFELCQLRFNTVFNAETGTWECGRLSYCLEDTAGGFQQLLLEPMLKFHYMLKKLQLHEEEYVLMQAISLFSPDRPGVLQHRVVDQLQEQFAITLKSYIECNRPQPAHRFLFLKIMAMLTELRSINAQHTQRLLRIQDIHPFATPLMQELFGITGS
# Summary of the method: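 HepG2 PXR-Luc reporter line, 5% charcoal-stripped FBS; 5 hr pre-incubation, compound (DMSO) 24 hr at 37 C/5% CO2; ONE-Glo 30 min RT; luminescence read-out.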
# [5] = target: Cytochrome P450 2D6 (Homo sapiens) (UniProt P10635); experiment: Cytochrome P450 Family 2 Subfamily D Member 6 (CYP2D6) small molecule antagonists: luciferase reporter qHTS assay (AID 1671196); further: nearly all actives have a fitted effect of over 50% in size; further: potency means the concentration at half of the fitted maximal effect; on activity change, negative = inhibition: series mostly up to about 120 µM
# Chain of Cytochrome P450 2D6 (Homo sapiens) (P10635 whole entry, looked up): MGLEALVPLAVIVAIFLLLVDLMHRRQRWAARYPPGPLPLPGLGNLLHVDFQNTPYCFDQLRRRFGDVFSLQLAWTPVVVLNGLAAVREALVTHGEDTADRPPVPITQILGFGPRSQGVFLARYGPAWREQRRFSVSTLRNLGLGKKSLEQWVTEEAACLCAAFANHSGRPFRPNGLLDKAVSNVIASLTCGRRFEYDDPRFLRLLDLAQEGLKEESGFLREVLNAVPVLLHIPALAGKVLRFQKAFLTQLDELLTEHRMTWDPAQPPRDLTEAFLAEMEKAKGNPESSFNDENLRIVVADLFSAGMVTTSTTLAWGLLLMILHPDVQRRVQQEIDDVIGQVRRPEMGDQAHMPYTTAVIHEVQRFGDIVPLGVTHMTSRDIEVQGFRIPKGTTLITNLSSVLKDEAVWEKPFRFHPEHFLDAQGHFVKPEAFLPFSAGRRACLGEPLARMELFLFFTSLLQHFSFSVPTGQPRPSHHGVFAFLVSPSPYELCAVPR
# Summary of the method: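 Luminogenic proluciferin substrate, CYP2D6 enzyme; 10 min RT preincubation with compound, NADPH regeneration system added, 1 h RT. Stop/detection reagent, 20 min RT, luminescence read (RLU). Signal proportional to CYP activity.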
# [6] = target: Cytochrome P450 2C19 (Homo sapiens) (UniProt P33261); experiment: Cytochrome P450 Family 2 Subfamily C Member 19 (CYP2C19) small molecule antagonists: luciferase reporter qHTS assay (AID 1671197); further: nearly all actives have a fitted effect of over 65% in size; further: potency means the concentration at half of the fitted maximal effect; on activity change, negative = inhibition: series mostly up to about 120 µM
# Chain of Cytochrome P450 2C19 (Homo sapiens) (P33261 whole entry, looked up): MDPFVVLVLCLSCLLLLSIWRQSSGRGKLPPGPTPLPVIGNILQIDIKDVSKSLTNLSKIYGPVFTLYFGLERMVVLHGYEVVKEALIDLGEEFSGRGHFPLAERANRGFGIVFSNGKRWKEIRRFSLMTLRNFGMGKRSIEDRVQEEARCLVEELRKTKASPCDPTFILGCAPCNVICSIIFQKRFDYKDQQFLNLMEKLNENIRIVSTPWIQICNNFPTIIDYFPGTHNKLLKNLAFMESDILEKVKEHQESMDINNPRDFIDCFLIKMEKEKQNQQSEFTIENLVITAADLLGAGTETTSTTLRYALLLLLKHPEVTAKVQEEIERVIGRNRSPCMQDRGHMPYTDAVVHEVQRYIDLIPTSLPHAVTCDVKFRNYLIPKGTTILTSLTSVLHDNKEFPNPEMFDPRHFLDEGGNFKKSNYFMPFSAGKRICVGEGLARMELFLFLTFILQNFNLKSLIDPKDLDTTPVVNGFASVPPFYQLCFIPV
# Summary of the method: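 First, compounds are pinned into enzyme-substrate mix and held 10 min at room temperature. Second, NADPH regeneration solution is added and plates incubate 1 h at 37C. Third, detection reagent is added and luminescence read after 20 min.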
# [7] = target: Cytochrome P450 2C9 (Homo sapiens) (UniProt P11712); experiment: Cytochrome P450 Family 2 Subfamily C Member 9 (CYP2C9) small molecule antagonists: luciferase reporter qHTS assay (AID 1671198); further: nearly all actives have a fitted effect of over 50% in size; further: potency means the concentration at half of the fitted maximal effect; on activity change, negative = inhibition: series mostly up to about 120 µM
# Chain of Cytochrome P450 2C9 (Homo sapiens) (P11712 whole entry, looked up): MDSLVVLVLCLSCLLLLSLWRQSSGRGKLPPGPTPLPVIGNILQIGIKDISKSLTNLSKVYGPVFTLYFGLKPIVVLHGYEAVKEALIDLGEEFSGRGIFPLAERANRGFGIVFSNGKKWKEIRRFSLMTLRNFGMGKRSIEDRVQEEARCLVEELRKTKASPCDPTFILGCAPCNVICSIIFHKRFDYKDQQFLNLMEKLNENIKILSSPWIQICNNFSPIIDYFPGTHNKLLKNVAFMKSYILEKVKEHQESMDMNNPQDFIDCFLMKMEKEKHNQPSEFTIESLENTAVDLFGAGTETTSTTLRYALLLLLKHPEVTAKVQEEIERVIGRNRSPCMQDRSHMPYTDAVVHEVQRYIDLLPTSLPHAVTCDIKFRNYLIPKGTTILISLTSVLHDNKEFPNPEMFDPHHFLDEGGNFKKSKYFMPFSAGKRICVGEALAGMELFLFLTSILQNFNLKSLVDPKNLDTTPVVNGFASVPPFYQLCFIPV
# Summary of the method: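 P450-Glo proluciferin substrate with CYP2C9 enzyme; 10 min RT preincubation, then NADPH regeneration 1 h at 37C; luciferin detection reagent 20 min RT, luminescence in relative luminescence units.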
# [8] = target: Voltage-gated inwardly rectifying potassium channel KCNH2 (Homo sapiens) (UniProt Q12809); experiment: Human Ether-a-go-go-Related Gene (hERG) channel small molecule antagonists: fluorescence cell-based qHTS assay (AID 1671200);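 further: hERG-expressing U2OS cells given a thallium stimulus after FluxOR II dye loading; series mostly up to about 77 µM; nearly all actives have a fitted effect of over 50% in size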
# Chain of Voltage-gated inwardly rectifying potassium channel KCNH2 (Homo sapiens) (Q12809 whole entry, looked up): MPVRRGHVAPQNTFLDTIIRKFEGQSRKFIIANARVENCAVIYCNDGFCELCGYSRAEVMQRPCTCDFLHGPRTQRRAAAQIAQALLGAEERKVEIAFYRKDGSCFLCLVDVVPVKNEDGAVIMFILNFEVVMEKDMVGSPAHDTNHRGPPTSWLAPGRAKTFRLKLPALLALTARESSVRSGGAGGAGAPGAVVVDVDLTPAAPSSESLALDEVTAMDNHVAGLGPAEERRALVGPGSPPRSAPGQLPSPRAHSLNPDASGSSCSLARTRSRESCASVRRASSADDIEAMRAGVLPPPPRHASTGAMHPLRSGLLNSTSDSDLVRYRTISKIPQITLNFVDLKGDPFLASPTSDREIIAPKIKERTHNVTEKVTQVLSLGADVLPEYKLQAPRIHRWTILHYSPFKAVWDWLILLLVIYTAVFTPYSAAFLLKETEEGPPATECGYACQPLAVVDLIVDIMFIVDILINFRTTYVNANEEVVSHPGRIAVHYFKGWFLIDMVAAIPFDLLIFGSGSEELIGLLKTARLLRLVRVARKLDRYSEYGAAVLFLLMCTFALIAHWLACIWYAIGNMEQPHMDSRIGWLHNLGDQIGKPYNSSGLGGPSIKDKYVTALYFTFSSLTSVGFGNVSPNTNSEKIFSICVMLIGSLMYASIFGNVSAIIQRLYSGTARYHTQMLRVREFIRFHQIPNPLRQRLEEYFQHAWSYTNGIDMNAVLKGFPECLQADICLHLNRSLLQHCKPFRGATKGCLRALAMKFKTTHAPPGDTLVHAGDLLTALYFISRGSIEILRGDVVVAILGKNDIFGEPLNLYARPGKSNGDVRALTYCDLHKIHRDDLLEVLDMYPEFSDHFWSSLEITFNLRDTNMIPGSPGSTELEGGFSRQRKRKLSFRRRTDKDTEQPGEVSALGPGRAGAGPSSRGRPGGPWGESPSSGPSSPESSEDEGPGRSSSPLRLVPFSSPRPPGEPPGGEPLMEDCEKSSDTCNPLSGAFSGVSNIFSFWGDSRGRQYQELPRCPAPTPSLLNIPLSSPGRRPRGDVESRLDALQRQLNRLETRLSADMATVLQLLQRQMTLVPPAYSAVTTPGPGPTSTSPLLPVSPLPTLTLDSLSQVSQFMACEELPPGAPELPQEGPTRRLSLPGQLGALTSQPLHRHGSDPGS
# Summary of the method: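 In this thallium-flux screen, overnight-cultured U2OS cells bearing the channel are dye-loaded in darkness for an hour, rested 10 min at room temperature, and then monitored kinetically at 480/540 nm for two minutes post-stimulus.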
# [9] = target: Cytochrome P450 1A2 (Homo sapiens) (UniProt P05177); experiment: Cytochrome P450 Family 1 Subfamily A Member 2 (CYP1A2) small molecule antagonists: luciferase reporter qHTS assay (AID 1671199); further: nearly all actives have a fitted effect of over 50% in size; further: potency means the concentration at half of the fitted maximal effect; on activity change, negative = inhibition: series mostly up to about 120 µM
# Chain of Cytochrome P450 1A2 (Homo sapiens) (P05177 whole entry, looked up): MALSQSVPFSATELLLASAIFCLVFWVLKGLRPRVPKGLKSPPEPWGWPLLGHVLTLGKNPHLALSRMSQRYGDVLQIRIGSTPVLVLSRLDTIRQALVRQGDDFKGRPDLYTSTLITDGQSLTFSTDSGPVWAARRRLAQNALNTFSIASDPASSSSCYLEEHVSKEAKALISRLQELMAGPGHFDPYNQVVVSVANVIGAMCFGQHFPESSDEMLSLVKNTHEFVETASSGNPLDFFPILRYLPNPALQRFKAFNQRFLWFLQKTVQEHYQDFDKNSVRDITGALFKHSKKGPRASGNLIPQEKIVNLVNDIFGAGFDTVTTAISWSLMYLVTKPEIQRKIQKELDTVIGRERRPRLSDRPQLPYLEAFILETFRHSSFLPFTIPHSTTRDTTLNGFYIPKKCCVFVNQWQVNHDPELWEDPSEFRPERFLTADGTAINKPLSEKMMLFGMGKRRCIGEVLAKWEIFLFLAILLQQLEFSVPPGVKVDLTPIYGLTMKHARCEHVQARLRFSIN
# Summary of the method: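 Luminescence readout (relative luminescence units) after luciferin detection reagent, 20 min RT. Preceded by 1 h room-temperature CYP1A2 reaction with NADPH regeneration solution following 10 min compound preincubation with enzyme and proluciferin substrate. Furafylline positive control.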
# [10] = target: Cytochrome P450 3A4 (Homo sapiens) (UniProt P08684); experiment: Cytochrome P450 Family 3 Subfamily A Member 4 (CYP3A4) small molecule antagonists: luciferase reporter qHTS assay (AID 1671201); further: nearly all actives have a fitted effect of over 50% in size; further: potency means the concentration at half of the fitted maximal effect; on activity change, negative = inhibition: series mostly up to about 120 µM
# Chain of Cytochrome P450 3A4 (Homo sapiens) (P08684 whole entry, looked up): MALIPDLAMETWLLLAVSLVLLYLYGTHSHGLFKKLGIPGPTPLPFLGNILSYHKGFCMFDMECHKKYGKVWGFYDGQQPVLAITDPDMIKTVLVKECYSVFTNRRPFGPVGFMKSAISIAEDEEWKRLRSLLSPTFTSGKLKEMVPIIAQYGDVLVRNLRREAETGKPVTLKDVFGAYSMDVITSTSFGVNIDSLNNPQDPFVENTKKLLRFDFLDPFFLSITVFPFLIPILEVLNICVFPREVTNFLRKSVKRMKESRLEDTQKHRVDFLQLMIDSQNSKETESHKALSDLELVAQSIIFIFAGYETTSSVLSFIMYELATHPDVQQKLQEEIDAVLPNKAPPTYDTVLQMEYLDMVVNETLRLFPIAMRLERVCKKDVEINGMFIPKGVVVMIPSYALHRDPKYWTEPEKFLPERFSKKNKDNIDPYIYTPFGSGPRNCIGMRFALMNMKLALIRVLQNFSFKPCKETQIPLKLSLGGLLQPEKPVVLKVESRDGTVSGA
# Summary of the method: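 CYP3A4 activity was followed with a P450-Glo proluciferin substrate. Test compounds in DMSO were preincubated 10 min; NADPH regeneration then ran 1 h, and light output was read 20 min after detection reagent.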
# [11] = target: Nuclear receptor subfamily 1 group I member 2 (Rattus norvegicus) (UniProt Q9R1A7); experiment: Rat pregnane X receptor (rPXR) activation by small molecules, qHTS assay (AID 1346983); settings: rPXR luciferase reporter cells, One-Glo luminescence, 24 h; max activation: active compounds read high; further: nearly all actives have a fitted effect of over 20% in size; further: potency means the concentration at half of the fitted maximal effect
# Chain of Nuclear receptor subfamily 1 group I member 2 (Rattus norvegicus) (Q9R1A7 whole entry, looked up): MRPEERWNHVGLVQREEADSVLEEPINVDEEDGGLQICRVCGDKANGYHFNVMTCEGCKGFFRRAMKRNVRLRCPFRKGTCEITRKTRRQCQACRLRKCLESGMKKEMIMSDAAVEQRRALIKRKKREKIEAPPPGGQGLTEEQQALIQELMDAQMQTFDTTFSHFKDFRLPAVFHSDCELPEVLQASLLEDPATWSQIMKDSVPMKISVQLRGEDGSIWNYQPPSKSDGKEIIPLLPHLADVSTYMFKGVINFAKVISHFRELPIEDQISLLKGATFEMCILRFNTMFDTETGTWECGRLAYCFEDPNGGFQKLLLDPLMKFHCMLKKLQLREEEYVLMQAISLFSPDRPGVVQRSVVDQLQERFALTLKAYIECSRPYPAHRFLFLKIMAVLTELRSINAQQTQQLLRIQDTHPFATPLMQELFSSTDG
# Summary of the method: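 Cell-based rPXR activation assay: rPXR cells, 2,000 per well, rested 5hr at 37 C, then exposed to compounds in DMSO for 24 hr at 37 C. Luciferase activity read by One-Glo luminescence after 30 min at room temperature.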
# [12] = Caspase-3/7 induction in CHO-K1 cells by small molecules, qHTS cell viability counter screen (AID 1346979); further: potency means the concentration at half of the fitted maximal effect; nearly all actives have a fitted effect of over 35% in size
# Summary of the method: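 Following a 5hr settling period, CHO-K1 cells at 1,500 per well received DMSO-dissolved compounds. Cell viability was quantified 16hr later by CellTiter-Fluor fluorescence, measured after 1hr with reagent at 37C.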
# [13] = target: Nuclear receptor subfamily 1 group I member 2 (Homo sapiens) (UniProt O75469); experiment: CYP3A4 induction through human pregnane X receptor (PXR) by small molecules, qHTS assay (AID 1346984); further: potency means the concentration at half of the fitted maximal effect; nearly all actives have a fitted effect of over 40% in size
# Summary of the method: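 HepG2-derived DPX-2 line carrying PXR plus a CYP3A4-promoter luciferase reporter; cells plated 5 hr, compound-exposed 24 hr at 37C. CYP3A4 activity probed with 3uM (final) Luciferin-IPA for 3hr, then luciferase read after One-Glo.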
# [14] = target: Nuclear receptor subfamily 1 group I member 2 (Homo sapiens) (UniProt O75469); experiment: Human pregnane X receptor (PXR) activation by small molecules, qHTS assay (AID 1346985); further: potency means the concentration at half of the fitted maximal effect; nearly all actives have a fitted effect of over 40% in size
# Summary of the method: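 DPX-2 cells (HepG2 co-transfected with a PXR response element and a CYP3A4-promoter luciferase construct) were seeded at 2,000 per well, rested 5 hr at 37C, then exposed to DMSO-dissolved compounds for 24 hr. Activation was read as luciferase luminescence.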
smiles,measurement,setting,value
Cc1ccc(S(=O)(=O)NC2CCCCC2)cc1,Potency,[1],inactive
same,outcome,[2],inactive
same,Potency,[3],inactive
same,Potency,[4],27.1 µM (active)
same,Potency,[5],inactive
same,Potency,[6],6.28 µM (active)
same,Potency,[7],22.3 µM (active)
same,Potency,[8],inactive
Nc1ccc(C(=O)OCCCOC(=O)c2ccc(N)cc2)cc1,Potency,[1],inactive
same,outcome,[2],inactive
same,Potency,[3],inactive
same,Potency,[4],54.5 µM (active)
same,Potency,[5],39.9 µM (active)
same,Potency,[6],17.8 µM (active)
same,Potency,[7],7.1 µM (active)
same,Potency,[9],7.1 µM (active)
same,Potency,[10],2.24 µM (active)
CC(=O)N(c1onc(C)c1C)S(=O)(=O)c1ccc(N)cc1,Potency,[1],inactive
same,outcome,[2],inactive
same,Potency,[3],inactive
same,Potency,[4],inactive
same,Potency,[5],inactive
same,Potency,[6],inactive
same,Potency,[7],inactive
same,Potency,[9],inactive
same,Potency,[8],inactive
Cc1cc(O)c2c(O)c3c(O)cccc3cc2c1,Potency,[1],inactive
same,outcome,[2],inactive
same,Potency,[3],inactive
same,Potency,[4],11.9 µM (active)
same,Potency,[5],inactive
same,Potency,[6],4.36 µM (active)
same,Potency,[7],4.9 µM (active)
same,Potency,[8],inactive
O=C1NCCN1,Potency,[1],inactive
same,outcome,[2],inactive
same,Potency,[3],inactive
same,Potency,[4],inactive
same,Potency,[5],21.5 µM (active)
same,Potency,[6],34.1 µM (active)
same,Potency,[7],inactive
same,Potency,[8],inactive
same,Potency,[10],inactive
Oc1cc(O)c(Cl)cc1Cl,Potency,[1],inactive
same,outcome,[2],inactive
same,Potency,[3],inactive
same,Potency,[4],inactive
same,Potency,[6],inactive
same,Potency,[7],40.9 µM (active)
same,Potency,[9],18.3 µM (active)
same,Potency,[8],inactive
CC1=NN(c2ccc(C(=O)O)cc2)C(=O)C1,Potency,[1],inactive
same,outcome,[2],inactive
same,Potency,[3],inactive
same,Potency,[4],inactive
same,Potency,[6],20 µM (active)
same,Potency,[7],inactive
same,Potency,[9],inactive
same,Potency,[8],inactive
same,Potency,[10],inactive
CC1CN(c2cc3c(cc2F)c(=O)c(C(=O)O)cn3-c2ccc(F)cc2F)CCN1 (stereo unspecified),caspase activation,[1],-0.856% [at 8.39 µM]
same,caspase-3/7 activation,[2],-0.241% [at 8.39 µM]
same,"activity change, negative = cytotoxicity",[3],-2.3% [at 8.39 µM]
same,activation,[4],-2.46% [at 8.39 µM]
same,"activity change, negative = inhibition",[5],-0.211% [at 10.5 µM]
same,"activity change, negative = inhibition",[6],31.4% [at 10.5 µM]
same,"activity change, negative = inhibition",[7],2.17% [at 10.5 µM]
same,"activity change, negative = inhibition",[9],1.79% [at 10.5 µM]
same,"activity change, negative = inhibition",[8],3.92% [at 6.97 µM]
same,"activity change, negative = inhibition",[10],4.32% [at 10.5 µM]
O=C(O)c1ccc(CO)o1,Potency,[1],inactive
same,outcome,[2],inactive
same,Potency,[3],inactive
same,Potency,[4],inactive
same,Potency,[5],18.2 µM (active)
same,Potency,[6],inactive
same,Potency,[7],inactive
same,Potency,[9],64.4 µM (active)
same,Potency,[8],inactive
same,Potency,[10],inactive
C[Si]1(C)O[Si](C)(C)O[Si](C)(C)O1,Potency,[1],inactive
same,outcome,[2],inactive
same,Potency,[3],inactive
same,Potency,[4],inactive
same,Potency,[5],inactive
same,Potency,[6],inactive
same,Potency,[7],inactive
same,Potency,[9],inactive
same,Potency,[8],inactive
same,Potency,[10],inactive
C/C(=N/NC(=O)c1ccncc1)C(=O)O,Potency,[1],inactive
same,outcome,[2],inactive
same,Potency,[3],inactive
same,Potency,[4],inactive
same,Potency,[5],inactive
same,Potency,[7],inactive
same,Potency,[9],inactive
same,Potency,[8],inactive
Oc1ccc(Nc2ccccc2)cc1,Potency,[1],inactive
same,outcome,[2],inactive
same,Potency,[3],inactive
same,Potency,[4],54.5 µM (active)
same,Potency,[5],63.3 µM (active)
same,Potency,[6],20 µM (active)
same,Potency,[7],28.3 µM (active)
same,Potency,[9],31.7 µM (active)
same,Potency,[8],inactive
same,Potency,[10],inactive
O=C(C(=O)c1ccccc1)c1ccccc1,Potency,[1],inactive
same,outcome,[2],inactive
same,Potency,[3],inactive
same,Potency,[4],inactive
same,Potency,[5],31.6 µM (active)
same,Potency,[6],8.9 µM (active)
same,Potency,[7],inactive
same,Potency,[9],11.2 µM (active)
same,Potency,[8],inactive
same,Potency,[10],inactive
O=C(OCCOCCO)c1ccccc1Nc1cccc(C(F)(F)F)c1,Potency,[1],inactive
same,outcome,[2],inactive
same,Potency,[3],inactive
same,max activation,[11],-0.0091%
same,Potency,[5],inactive
same,Potency,[7],17.4 µM (active)
same,Potency,[9],12.3 µM (active)
CCCCCCCCCCCCCCCCBr,caspase activation,[1],2.76% [at 19 µM]
same,caspase-3/7 activation,[2],-0.176% [at 19 µM]
same,"activity change, negative = cytotoxicity",[3],4.64% [at 19 µM]
same,activation,[4],-5.34% [at 19 µM]
same,"activity change, negative = inhibition",[6],0.164% [at 23.6 µM]
same,"activity change, negative = inhibition",[7],-1.68% [at 23.6 µM]
same,"activity change, negative = inhibition",[8],1.22% [at 15.8 µM]
COC(=O)Nc1nc2ccc(C(=O)c3cccs3)cc2[nH]1,Potency,[1],266 nM (active)
same,outcome,[2],inactive
same,Potency,[3],inactive
same,Potency,[4],26.6 µM (active)
same,Potency,[5],38.9 µM (active)
same,Potency,[9],12.9 µM (active)
same,Potency,[8],inactive
same,Potency,[10],inactive
CNCCCC1c2ccccc2C=Cc2ccccc21,Potency,[12],26.6 µM (active)
same,outcome,[2],inactive
same,Potency,[13],3.55 µM (active)
same,Potency,[5],4.9 µM (active)
same,Potency,[6],inactive
same,Potency,[7],inactive
same,Potency,[9],inactive
CO[C@H]1C=CO[C@@]2(C)Oc3c(C)c(O)c4c(O)c(c5c(c4c3C2=O)=NC2(CCN(CC(C)C)CC2)N=5)NC(=O)/C(C)=C\C=C/[C@H](C)[C@H](O)[C@@H](C)[C@@H](O)[C@@H](C)[C@H](OC(C)=O)[C@@H]1C,Potency,[12],53.3 µM (active)
same,outcome,[2],inactive
same,Potency,[3],30 µM (active)
same,Potency,[4],5.98 µM (active)
same,Potency,[13],0.501 µM (active)
same,Potency,[14],0.158 µM (active)
same,Potency,[5],39.1 µM (active)
same,Potency,[6],39.1 µM (active)
same,Potency,[8],inactive
same,Potency,[10],9.81 µM (active)
C(=C\c1ccccc1)/CN1CCN(C(c2ccccc2)c2ccccc2)CC1,Potency,[1],inactive
same,Potency,[3],inactive
COCc1c(C(C)C)nc(C(C)C)c(/C=C/[C@@H](O)C[C@@H](O)CC(=O)O)c1-c1ccc(F)cc1,Potency,[1],2.11 µM (active) and 958 nM (active)
same,Potency,[4],15 µM (active) and 10.8 µM (active)
same,Potency,[11],11.2 µM (active)
same,Potency,[13],3.16 µM (active)
same,Potency,[14],3.55 µM (active)
same,Potency,[5],inactive
same,Potency,[6],inactive
same,Potency,[7],35.2 µM (active)
same,Potency,[9],30.9 µM (active)
same,Potency,[8],inactive
CC[C@@H]([C@H](C)O)n1ncn(-c2ccc(N3CCN(c4ccc(OC[C@@H]5CO[C@@](Cn6cncn6)(c6ccc(F)cc6F)C5)cc4)CC3)cc2)c1=O,Potency,[12],7.5 µM (active)
same,outcome,[2],inactive
same,Potency,[4],10.6 µM (active)
same,Potency,[9],inactive
CCCCC(=O)O[C@]1(C(=O)CO)[C@@H](C)C[C@H]2[C@@H]3CCC4=CC(=O)C=C[C@]4(C)[C@@]3(F)[C@@H](O)C[C@@]21C,Potency,[1],inactive
same,outcome,[2],inactive
same,Potency,[4],34.4 µM (active)
same,Potency,[5],35.6 µM (active)
same,Potency,[6],79.6 µM (active)
same,Potency,[7],35.6 µM (active)
same,Potency,[9],inactive
same,Potency,[8],inactive
